rTrxR1 inhibitor: blocks rat thioredoxin reductase 1; Potency, µM (titrated, usually from 114 µM), for inactives: top-dose activity change, negative = inhibition, actives largely listed as inhibitors; recombinant rTrxR1, NADPH fluorescence consumption, selenite substrate; O89049; hit rate 1% among 390,000; also: nearly all actives have a fitted effect of over 65% in size
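Rat TrxR1 (90 nM in the dispensed reagent) was pre-reduced with 400 uM NADPH for 5 min at room temperature, then incubated with compound for 15 min. After 400 uM selenite was added, NADPH fluorescence (Ex 340/Em 450 nm) was followed for 8 min.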
KAT2A inh: GCN5L2 (KAT2A) acetyltransferase inhibition; Q92830; GCN5L2 HAT assay, ThioGlo1 CoA-SH fluorescence; Potency, µM (series often up to 58.9 µM), inactives show at the highest dose activity change, negative = inhibition, usual class: inhibitors; hit rate 0.21% among 390,000; AID 504327
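GCN5L2 (20nM final) in 50mM HEPES, 0.1mM EDTA pH 7.5, 0.01% Tween-20 was preincubated 15 min at room temperature with compound, then given ThioGlo1 (50uM), H3(1-25) peptide (75uM) and acetyl-CoA (70uM); CoA-thiol fluorescence (Ex340/Em540) was read at 0 and 20 min.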
VDR inhibitor: vitamin D3 receptor (human) inhibition; VDR-SRC2-3 peptide fluorescence polarization, 2 h; Potency, µM, for the others: max response, negative = inhibition, usual class: inhibitors; hit rate 0.93% among 400,000; AID 504847
Target sequence (P11473 whole entry, looked up): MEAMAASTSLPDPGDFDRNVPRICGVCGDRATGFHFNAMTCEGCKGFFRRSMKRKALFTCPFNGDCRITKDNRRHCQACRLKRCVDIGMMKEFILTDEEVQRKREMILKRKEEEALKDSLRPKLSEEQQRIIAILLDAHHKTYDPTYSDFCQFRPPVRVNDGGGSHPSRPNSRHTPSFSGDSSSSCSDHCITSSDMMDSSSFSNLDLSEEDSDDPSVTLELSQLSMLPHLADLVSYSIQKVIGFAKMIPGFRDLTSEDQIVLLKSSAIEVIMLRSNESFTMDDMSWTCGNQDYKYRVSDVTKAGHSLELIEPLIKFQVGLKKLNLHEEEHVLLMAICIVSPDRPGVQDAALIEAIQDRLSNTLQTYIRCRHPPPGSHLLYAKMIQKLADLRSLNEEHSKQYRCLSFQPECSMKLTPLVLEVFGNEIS
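Signal is fluorescence polarization, reporting how far test compounds block the interaction of VDR with the SRC2-3 coregulator peptide after a 2 h room-temperature incubation.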
TrxR1 substrate: substrates of rat thioredoxin reductase 1; purified TrxR1 substrate turnover, NADPH consumption readout; O89049; hit rate 0.01% among 390,000; Potency, µM (highest dose often 114 µM), inactives show top-dose activity change, negative = substrate turnover; AID 588456; also: nearly all actives have a fitted effect of over 50% in size
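Rat TrxR1, dispensed at 90 nM, was prereduced with 400 uM NADPH (final) for 5 min at ~22 deg C, then incubated with compound 15 min before 400 uM selenite. A first-read NADPH fluorescence drop versus no-compound background flagged substrates.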
The depositor's hits bear a star; ? = inconclusive; nt = no result given; ! = a repeat was not active; [ ] = remark or other dose. Rows were chosen to be rich in hits. Some 1.8% of all compounds tested hit in one or more screens of this group. Calls follow the shape of the dose curve; as a rule, active = well fitted curve in the direction sought with a large enough effect; inconclusive = small, poorly fitted or top-dose-only effect, or another doubt; inactive = no such curve, though single readings can be large; an effect the other way counts as inactive or inconclusive. % is scaled to controls: 0 for no effect and ±100 for the full control effect; potency is read from the fitted curve at half-maximal effect.

SMILES | rTrxR1 inhibitor | KAT2A inh | VDR inhibitor | TrxR1 substrate
O=C/C=C/c1c(-c2ccccc2)cc2oc3ccccc3cc1-2 | 45µM* | -10% | 35µM* | -5%
COc1ccc(-c2cc(=O)oc3c4c(ccc23)OCN(Cc2cccc(OC)c2)C4)cc1 | 2% | -12% | -8% | 8%
CCOc1ccc(S(=O)(=O)Nc2cc(SCC(=O)O)c(O)c3ccccc23)cc1 | -25% | 19% | 18µM* | -9%
COc1ccc(NC(=O)/C(Cl)=C(/Cl)S(=O)(=O)Cc2ccccc2)cn1 | 7.1µM* | -1% | 35µM* | 11%[57.1 µM]
COC(=O)C1CCN(c2cc(=O)n(C3CCCCC3)c(=O)[nH]2)CC1 | -15% | 0% | -2% | 3%
CCCCCCN(CCCCCC)c1ccc(/C=C/c2ccnc3ccccc23)cc1 | -20% | nt | nt | -4%
CCN1CCOC(=O)C1CC(=O)Nc1ccc(C)c(Cl)c1 (configuration not stated) | ? | -6% | -18% | 7%[11.4 µM]
CC(C)CC(NC(=O)CC12CC3CC(CC(C3)C1)C2)C(=O)NC1=NCCS1 (configuration not stated) | 20%[57.1 µM] | -5% | 71µM* | 7%
O=C(NCc1cccc(F)c1)c1ccc(CS(=O)c2ccccc2Cl)o1 (configuration not stated) | -14% | -7% | 15% | -2%
CCN(CC(=O)Nc1ccc(Br)cc1)CC(=O)Nc1cc(C)on1 | -35% | -3% | -1% | -8%
O=C(O)CCC(C(=O)O)n1c(O)c(C2=c3ccccc3=NC2=O)sc1=S (configuration not stated) | ? | -1% | -16% | -16%
CCOc1ccc(C(NC(=O)/C=C/c2ccco2)c2ccc(OC)c(OC)c2)cc1 (configuration not stated) | 35µM* | 39% | 12% | 1%
CCOC(=O)N1CCN(C(=O)CCC(=O)c2ccc(OCC)cc2)CC1 | 11% | -1% | 1% | 2%
Cc1ccc(S(=O)(=O)Cc2ccc(C(=O)N3CCc4ccccc4C3)o2)cc1 | 71µM* | -23% | -14% | -7%
Cc1ccnc2ccc([N+](=O)[O-])cc12 | 8% | nt | nt | -5%
O=C(COC(=O)/C=C/c1ccccc1[N+](=O)[O-])NC1CC1 | 11%[57.1 µM] | 0% | 71µM* | -6%[57.1 µM]
O=c1[nH]c2ccccc2c(O)c1SCCO | 6% | -6% | 0% | 0%
Cc1c(CBr)[n+](=O)c2c(n1[O-])C(Br)CCC2Br (configuration not stated) | ? | -24% | 35µM* | 5%[57.1 µM]
NCCCC[C@H](NC(=O)[C@@H]1CCCN1C(=O)[C@@H](N)CCCN=C(N)N)C(=O)N1CCC[C@H]1C(=O)N[C@@H](CCC(N)=O)C(=O)N[C@@H](CCC(N)=O)C(=O)N[C@@H](Cc1ccccc1)C(=O)O | nt | -9% | -14% | nt
COc1ccc2oc(=O)c(-c3nnc(NCc4ccco4)s3)cc2c1 | 16µM* | -12% | -24% | 6%
Cc1ccc(C)c(Cn2c(SCC(=O)NCc3ccccc3)nc3ccccc32)c1 | 2%[57.1 µM] | -2% | 6% | -2%[57.1 µM]
O=C(CC1SC(=O)N(c2ccccc2)C1=O)Nc1ccccc1 (configuration not stated) | -9% | ? | 22µM* | -2%
Cc1cc([N+](=O)[O-])nn1CC(=O)NCCCN1CCOCC1 | 0% | -6% | 23% | -3%
COc1ccc(C)c2sc(NC(=O)CCS(=O)(=O)c3ccccc3)nc12 | 40µM* | 4% | 5% | 2%
CC(/C=C/c1ccco1)=N\NC(=O)C(O)c1ccccc1 (configuration not stated) | 18µM* | 0% | ? | -13%
SMILES | rTrxR1 inhibitor | KAT2A inh | VDR inhibitor | TrxR1 substrate
C/C(CC(=O)Nc1ccc(N(C)C)cc1)=N\NC(=O)c1ccc([N+](=O)[O-])cc1Cl | -3%[57.1 µM] | -11% | 79µM* | -9%
CC(Sc1nc2c(c(=O)[nH]1)CCCC2)C(=O)Nc1cc(C(F)(F)F)ccc1Cl (configuration not stated) | 13% | -2% | 7% | 0%
O=C(Oc1ccccc1)N1CCC2(CCCN(c3ncccn3)C2)CC1 | nt | -8% | -10% | nt
COc1ccc(OC)c(/C=N/NC(=O)c2cc(-c3ccc(C)o3)nc3ccccc23)c1 | 79µM* | -3% | -14% | 22%
CCOC(=O)N1CCc2c(sc3c2c(=O)n(-c2ccc(F)cc2)c(=O)n3CC(=O)c2ccc(Cl)cc2)C1 | 7% | 2% | -5% | 4%
O=C(CCN1C(=O)/C(=C/c2ccccc2Cl)SC1=S)Nc1ccccc1C(=O)O | -14% | -21% | 79µM* | -15%
CC(=O)OCC(=O)[C@@]12OC(C)(C)O[C@@H]1C[C@H]1[C@H]3C[C@H](F)C4=CC(=O)C=C[C@@]4(C)[C@]3(F)[C@H](O)C[C@@]12C | nt | -7%[21.4 µM] | -2% | nt
O=C(Cc1ccc(F)cc1)NO | 14% | nt | nt | 9%
CNc1c(Cl)cc(C=O)cc1Cl | ? | nt | nt | -10%
O=C1NC(=O)/C(=C/c2ccc(N3CCOCC3)o2)N1 | ? | -18% | 79µM* | 5%[57.1 µM]
COc1cc(OC)cc(C(=O)c2c(C)c(C#N)c3ccccn23)c1 | 13% | -2% | 19% | -5%
O=c1ccsn1Cc1ccccc1 | 9% | ? | ? | -10%
COc1ccccc1[C@@H]1C(c2cccc(Cl)c2)=NN(c2ccccc2)[C@H]1C(=O)N1CCOC1=O | 81%[57.1 µM] | 20µM* | 2% | 83%[57.1 µM]
N#C/C(=C\c1cccc([N+](=O)[O-])c1)C(=O)NCc1ccc(Cl)cc1 | ? | -8% | 40µM* | -18%[57.1 µM]
COc1ccc(/C=C/C(=O)c2cc(F)ccc2OC(=O)c2ccccc2)cc1OC | 9%[11.4 µM] | nt | 40µM* | 7%[11.4 µM]
C/C=C(\C)CN1CCN(c2cccc(C)c2C)CC1 | 23% | ? | -2% | 7%
O=Cc1cccc(OC(=O)/C=C/c2ccco2)c1 | 32µM* | ? | -22% | -3%
Cc1cccc(Nc2nc3ccccc3s2)c1C | 31% | -4% | -16% | 13%
Cn1ccnc1SCc1ccc([N+](=O)[O-])cc1 | 3% | 0.79µM* | 0% | 8%[57.1 µM]
O=C([C@@H]1CC=C[C@@H]2CCN(C3CC3)C(=O)[C@@H]21)N1CCOCC1 | 23% | nt | nt | 8%
CCN1CCN(C(c2ccc(SC)cc2)c2c(O)cc(C)n(CCOC)c2=O)CC1 (configuration not stated) | 25µM* | 1% | -3% | 4%[57.1 µM]
NC(=O)C1=C(c2ccccc2)c2ccccc2C1=O | -11%[57.1 µM] | nt | 40µM* | -4%[2.29 µM]
COc1ccc(C(=O)C(CN2CCOCC2)c2ccccc2)cc1 (configuration not stated) | -7% | 0% | -10% | 6%
O=C(CCl)Nc1cccc(S(=O)(=O)NC2=NCCCCC2)c1 | 18µM* | -4% | 13% | -5%
CCN1C(=O)C=CC1=O | 11µM*! | -2% | -5% | -3%[57.1 µM]
SMILES | rTrxR1 inhibitor | KAT2A inh | VDR inhibitor | TrxR1 substrate
CC(C)(C)OC(=O)N1CCC(c2c(C(=O)NCc3cccs3)cnn2-c2ccc(F)cc2F)CC1 | 12% | 20% | 8% | -5%
COc1ccc(-c2c(C#Cc3ccsc3)c3ccccc3n2C)cc1 | 10µM* | -4% | 0% | 14%[57.1 µM]
O=C(COC(=O)CCS(=O)(=O)c1ccccc1)Nc1ccccc1 | 45µM* | -4% | -10% | -2%
O=C(COC(=O)c1ccc([N+](=O)[O-])o1)Nc1ccc(Br)cc1F | 5µM* | -6% | -15% | -6%
CCCC[C@@H](C=O)NC(=O)[C@H](CC(C)C)NC(=O)OCc1ccccc1 | nt | -15% | 35µM* | nt
CCN(c1ccccc1)S(=O)(=O)c1ccc(NC(=O)c2cc(=O)c3cc(C)cc(C)c3o2)cc1 | -2% | -6% | 4% | 2%

Assay outcomes (PubChem BioAssay)
